Reference: PubChem BioAssay (Tox21)
Inconclusive results are not listed. Activity calls are given as the source filed them. Unless noted, calls follow the shape of the dose curve; as a rule, active = well fitted curve in the direction sought with a large enough effect in the repeat runs; inconclusive = weak or mixed curves; inactive = no such curve, though single readings can be large; an effect the other way counts as inactive or inconclusive.

What was measured:
[1] = A CellTox Green Cytotoxicity Assay to monitor cytotoxicity in HepG2 cells - 8 hour (AID 1224890); also: nearly all actives have a fitted effect of over 45% in size
In short: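 Real-time, homogeneous cytotoxicity readout: dead-cell DNA staining by CellTox Green in HepG2 monolayers, fluorescence measured at timed intervals up to 40 h of continuous compound exposure.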

[2] = qHTS assay to identify small molecule antagonists of the estrogen receptor alpha (ER-alpha) signaling pathway using the BG1 cell line in the presence of 0.1 nM 17-beta-estradiol - cell viability counter screen (AID 1259241); also: nearly all actives have a fitted effect of over 40% in size
In short: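 Estradiol-stimulated (0.1 nM) VM7Luc4E2 cells exposed to compounds 22 hr; viability measured by fluorescence of cleaved CellTiter-Fluor substrate after 30 min.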

[3] = qHTS assay to identify small molecule antagonists of the androgen receptor (AR) signaling pathway using the MDA cell line in the presence of 0.5 nM R1881 - cell viability counter screen (AID 1259242); also: nearly all actives have a fitted effect of over 45% in size
In short: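 Cytotoxicity toward MDA-kb2 cells is measured by CellTiter-Fluor live-cell protease fluorescence after 16 hr compound exposure at 37C in the presence of 0.5 nM R1881 stimulator.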

[4] = target: Estrogen receptor (Homo sapiens) (UniProt P03372); assay: qHTS assay to identify small molecule antagonists of the estrogen receptor alpha (ER-alpha) signaling pathway using the BG1 cell line in the presence of 0.1 nM 17-beta-estradiol (AID 1259244); also: nearly all actives have a fitted effect of over 50% in size
In short: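 After 5 days in hormone-depleted medium (charcoal-stripped serum, no phenol red), VM7Luc4E2 cells were seeded, incubated 24 h, then co-treated with compound and 0.1 nM (final) estradiol for 22 h before luminescence detection.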

[5] = qHTS assay to identify small molecule HDAC inhibitors (AID 1259364); also: top concentration of the series differs between compounds; nearly all actives have a fitted effect of over 45% in size
In short: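 Homogeneous cell-based luminescent assay of endogenous class I/II HDAC activity; HCT-116 cells, 2 h compound exposure, 30 min HDAC-Glo development at RT.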

[6] = qHTS assay to identify small molecule HDAC inhibitors - cell viability counter screen (AID 1259365); also: series mostly up to about 92 µM; nearly all actives have a fitted effect of over 50% in size
In short: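 After overnight seeding at 1,500 cells per well, wild-type HCT-116 cultures took up compounds in DMSO for 2hr at 37 C. Viable cell content came from luminescence with CellTiter-Glo.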

[7] = qHTS assay to identify small molecule agonists of the sonic hedgehog signaling (Shh) pathway - cell viability counter screen (AID 1259366); also: nearly all actives have a fitted effect of over 50% in size
In short: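 Same-well cytotoxicity read. Gli1-Luc reporter 3T3 cells; compounds 24hr, 37C/5% CO2; CellTiter-Fluor fluorescence.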

[8] = qHTS assay to identify small molecule antagonists of the sonic hedgehog signaling (Shh) pathway - cell viability counter screen (AID 1259367); also: nearly all actives have a fitted effect of over 55% in size
In short: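 NIH/3T3-derived Gli1-Luc reporter cells, 2,000/well, plated 4 hr before compound addition, then stimulated with conditioned medium for 24 hr at 37C. Viability measured in the same wells by CellTiter-Fluor fluorescence, reagent added at 23 hr for 1 hr.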

[9] = qHTS assay to identify small molecule agonists of the sonic hedgehog signaling (Shh) pathway (AID 1259368; calls by dose curve;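 also: NIH/3T3-derived 3T3Gli1-Luc cells carrying a stable Gli1-driven firefly luciferase reporter; series mostly up to about 92 µM; nearly all actives have a fitted effect of over 15% in size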)
In short: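 Steps: seed 3T3 Gli1-Luc cells, incubate 4 hr at 37 C, pin-transfer compounds in DMSO alongside a positive control, incubate 24 hr, add luciferase detection reagent, wait 30 min at room temperature, read luminescence.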

[10] = qHTS assay to identify small molecule antagonists of the sonic hedgehog signaling (Shh) pathway (AID 1259369; calls by dose curve; also: nearly all actives have a fitted effect of over 45% in size)
In short: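 Inhibition of Shh signalling is measured as reduced Gli1-response-element firefly luciferase output in an NIH/3T3-derived stable reporter clone stimulated with conditioned medium for 24hr.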

[11] = qHTS assay to identify small molecule agonists of the androgen receptor (AR) signaling pathway in the presence of an antagonist - cell viability counter screen (AID 1259379);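 also: MDA-kb2 human breast cancer cells carrying an MMTV luciferase reporter; series mostly up to about 92 µM; nearly all actives have a fitted effect of over 25% in size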
In short: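 Fluorescence from CellTiter-Fluor, added after 15 hr and read 1 hr later, gave cell viability. Cells were MDA-kb2 exposed to compounds (15 concentrations) in the presence of 3.0uM nilutamide at 37C, 0% CO2.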

[12] = qHTS assay to identify small molecule agonists of the estrogen receptor beta (ER-beta) signaling pathway - cell viability counter screen (AID 1259380); also: nearly all actives have a fitted effect of over 30% in size
In short: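 Same-well viability counter screen. Cells: ER-beta-UAS-bla HEK293T, plated 6 hr before compound, in 2% charcoal-stripped FBS. Compound exposure 16 hr, 37C; viability by CellTiter-Glo luminescence after 30 min at room temperature.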

[13] = qHTS assay to identify small molecule antagonists of the estrogen receptor beta (ER-beta) signaling pathway - cell viability counter screen (AID 1259382); also: series mostly up to about 92 µM; nearly all actives have a fitted effect of over 55% in size
In short: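 Following a 6 hr plating period, HEK293T cells carrying a UAS-driven beta-lactamase reporter under ER-beta control received compounds and 1nM E2 (final). After 16 hr at 37C and 2 hr substrate loading, CellTiter-Glo luminescence indicated viability.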

[14] = target: Estrogen receptor (Homo sapiens) (UniProt P03372); assay: qHTS assay to identify small molecule agonists of the estrogen receptor alpha (ER-alpha) signaling pathway in the presence of an antagonist (AID 1259383; calls by dose curve; also: top concentration of the series differs between compounds; nearly all actives have a fitted effect of over 15% in size)
In short: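 Cells are hormone-deprived for 5 days (charcoal-stripped FBS, no phenol red), plated for 24hr, spiked with 10.0nM ICI-182,780, then dosed at 15 concentrations. After 22hr at 37C, ONE-Glo luminescence reports ERE-luciferase activity.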

[15] = qHTS assay to identify small molecule agonists or antagonists of the thyroid stimulating hormone receptor (TSHR) signaling pathway - wild type cell line counter screen (AID 1259384; calls by dose curve)
In short: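 Wild-type Hek293 cells, 800/well, 18 h at 37C, then compound with Ro20-1724 for 30 min RT. cAMP by HTRF (cAMP-d2/anti-cAMP cryptate), 1 h RT, fluorescence read. 15 concentrations, triplicates.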

[16] = target: Estrogen receptor beta (Homo sapiens) (UniProt Q92731); assay: qHTS assay to identify small molecule agonists of the estrogen receptor beta (ER-beta) signaling pathway (AID 1259377; active = well fitted activation curve with a large enough effect in the signal ratio in the repeat runs, not every such curve was filed as active; the % refers to the signal ratio)
In short: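 Read-out: beta-lactamase FRET fluorescence. Cell line: ER-beta-UAS-bla HEK293T in 2% charcoal-stripped FBS. Exposure: 16 hr at 37C. Substrate step: 2 h at room temperature.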

[17] = target: Estrogen receptor beta (Homo sapiens) (UniProt Q92731); assay: qHTS assay to identify small molecule antagonists of the estrogen receptor beta (ER-beta) signaling pathway (AID 1259378; active = well fitted inhibition curve with a large enough effect in the signal ratio in the repeat runs, not every such curve was filed as active; the % refers to the signal ratio)
In short: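 ER-beta-UAS-bla HEK293T cells in 2% charcoal-stripped FBS medium treated with compound plus 1nM final 17-beta-estradiol for 16 hr at 37C. Beta-lactamase reporter read by FRET substrate fluorescence after 2 hours at room temperature.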

Measured: Potency

Estrogen receptor beta (Homo sapiens), sequence (Q92731 whole entry, looked up): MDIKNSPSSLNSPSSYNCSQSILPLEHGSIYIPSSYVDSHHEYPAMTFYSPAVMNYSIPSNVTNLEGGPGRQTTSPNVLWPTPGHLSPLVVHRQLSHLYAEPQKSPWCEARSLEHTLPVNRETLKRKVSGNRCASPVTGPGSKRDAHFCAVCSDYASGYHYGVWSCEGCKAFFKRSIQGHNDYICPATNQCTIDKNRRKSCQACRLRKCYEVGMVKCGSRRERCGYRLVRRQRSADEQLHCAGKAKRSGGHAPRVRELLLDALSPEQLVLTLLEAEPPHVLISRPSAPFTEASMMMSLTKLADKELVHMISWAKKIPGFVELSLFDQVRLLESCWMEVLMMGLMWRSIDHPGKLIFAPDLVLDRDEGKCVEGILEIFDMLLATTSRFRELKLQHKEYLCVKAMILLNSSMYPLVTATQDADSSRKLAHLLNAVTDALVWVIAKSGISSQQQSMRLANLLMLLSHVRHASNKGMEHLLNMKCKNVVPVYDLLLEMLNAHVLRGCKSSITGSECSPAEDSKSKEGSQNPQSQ
Estrogen receptor (Homo sapiens), sequence (P03372 whole entry, looked up): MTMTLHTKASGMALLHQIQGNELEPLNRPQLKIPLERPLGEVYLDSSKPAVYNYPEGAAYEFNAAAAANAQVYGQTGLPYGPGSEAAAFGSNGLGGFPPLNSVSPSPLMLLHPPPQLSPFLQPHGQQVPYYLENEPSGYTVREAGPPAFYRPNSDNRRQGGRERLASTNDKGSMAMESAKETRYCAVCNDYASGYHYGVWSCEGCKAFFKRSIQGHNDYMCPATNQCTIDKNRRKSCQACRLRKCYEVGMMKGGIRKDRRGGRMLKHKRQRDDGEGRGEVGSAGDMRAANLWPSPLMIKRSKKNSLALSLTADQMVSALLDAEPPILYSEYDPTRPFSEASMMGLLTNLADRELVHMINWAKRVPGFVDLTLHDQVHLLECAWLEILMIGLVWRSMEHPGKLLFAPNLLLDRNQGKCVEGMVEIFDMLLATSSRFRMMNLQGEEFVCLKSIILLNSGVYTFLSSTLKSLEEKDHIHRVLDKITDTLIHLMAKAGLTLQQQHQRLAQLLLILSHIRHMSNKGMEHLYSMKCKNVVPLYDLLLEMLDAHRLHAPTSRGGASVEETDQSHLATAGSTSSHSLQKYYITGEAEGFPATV

CC(C)(C)NCCNC(C)(C)C
not listed: [16] | [17]
inactive: all other assays above

OC(CCN1CCCCC1)(c1ccccc1)C1CC2C=CC1C2 (stereo unspecified)
inactive: [1] | [2] | [3] | [4] | [5] | [6] | [8] | [13] | [14]

CC/C=C\CCOC(C)=O
not listed: [10]
inactive: all other assays above

CC(C)(O)C#CC(C)(C)O
not listed: [10] | [15] | [16] | [17]
inactive: all other assays above

N#Cc1ccc(C2CCCc3cncn32)cc1 (stereo unspecified)
not listed: [10] | [16] | [17]
inactive: all other assays above

CC(C)OC(=O)c1ccccc1
not listed: [5]
inactive: all other assays above

O=Cc1cccc([N+](=O)[O-])c1
not listed: [5] | [16] | [17]
inactive: all other assays above

C=C1CC[C@H]2C[C@@H]1C2(C)C
not listed: [7] | [15]
inactive: all other assays above

Cc1sccc1Br
not listed: [16] | [17]
inactive: all other assays above

NC(=O)Nc1ccccc1
not listed: [5] | [13]
inactive: all other assays above

O=C(O)CCCl
not listed: [10] | [13] | [15]
inactive: all other assays above

CC(=O)CC(C)(C)C1CCCCC1
not listed: [5] | [15]
inactive: all other assays above

CCOC(C)(C)C
not listed: [7] | [13] | [16] | [17]
inactive: all other assays above

OCCOc1ccc(OCCO)cc1
not listed: [16] | [17]
inactive: all other assays above

CC(=O)OC/C=C(\C)CC/C=C(\C)CCC=C(C)C
not listed: [9]
inactive: all other assays above

CCC(C)C1CCCCC1=O (stereo unspecified)
not listed: [9]
inactive: all other assays above
